Consider 7 compounds from PubChem BioAssay (NCI).

The structures appear in SMILES notation. This is part of a sample that, as a whole, favours compounds with a hit. Of some 83,000 tested, about 20% had one in any assay.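 Values shown are percent growth following 48 h exposure of cells in 96-well plates to a single concentration of compound; below 10 was considered active.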 Values without a mark were called inactive. Activity calls are given as the source filed them.

Holding throughout (test): NCI-60 one-dose screen, 48 h (100 = growth as untreated, 0 = no growth, -100 = all killed)
In assay [1] the test system is HCT-15 colon. The conditions noted are these: 10 µM unless noted.
In assay [2] the test system is HT29 colon. The conditions noted are these: 10 µM unless noted.
In assay [3] the test system is SNB-75 CNS. The note with it: 10 µM unless noted.
Assay [4] deals with SNB-19 CNS. The note with it: 10 µM unless noted.
Assay [5] relates to U251 CNS. The conditions noted are these: 10 µM unless noted.
The test system of assay [6] is PC-3 prostate. The note with it: 10 µM unless noted.
Assay [7] relates to SK-MEL-5 melanoma. The note with it: 10 µM unless noted.
Assay [8] concerns UACC-62 melanoma. The conditions noted are these: 10 µM unless noted.
Assay [9] deals with LOX IMVI melanoma. The note with it: 10 µM unless noted.
The subject of assay [10] is SK-MEL-28 melanoma. The note with it: 10 µM unless noted.
In assay [11] the test system is SK-MEL-2 melanoma. The note with it: 10 µM unless noted.
Assay [12] deals with EKVX NSCLC. The conditions noted are these: 10 µM unless noted.
The test system of assay [13] is SN12C renal. The note with it: 10 µM unless noted.
Assay [14] relates to UO-31 renal. The conditions noted are these: 10 µM unless noted.
Assay [15] concerns TK-10 renal. The conditions noted are these: 10 µM unless noted.
The subject of assay [16] is ACHN renal. The conditions noted are these: 10 µM unless noted.
The test system of assay [17] is CAKI-1 renal. The note with it: 10 µM.
In assay [18] the test system is MOLT-4 leukemia. The note with it: 10 µM unless noted.
Assay [19] concerns A498 renal. The note with it: 10 µM unless noted.
For assay [20], the system named is CCRF-CEM leukemia. The conditions noted are these: 10 µM unless noted.

With `CC(c1ccccc1)N1C(=O)/C(=C/c2csc(C#N)n2)SC1=S` (configuration not stated), the growth is 76.1% in assay [1]; 106% in assay [2]; 85.4% in [3]; 93.7% in assay [4]; 94.1% in [5]; 90.5% in assay [6]. The growth in assay [7] was 96.9%; in assay [8], 85.4%; in assay [9], 39.8%; in [10], 93.5%; in assay [11], 96.2%; in assay [12] it was 98.5%. The growth in assay [13] was 93.3%; in assay [14] it was 64.8%; in assay [15] it was 119%; in assay [16] it was 87%; in assay [17], 84.9%; in assay [18], 36.5%.
Take `Cc1cc(O)c(=O)cc2c1C[C@H]1CC(C)(C)/C=C/C[C@]3(C)Oc4cc(=O)c(O)cc(C)c4C[C@H]3C[C@H](O)[C@@]1(C)O2`: the growth in [1] was 18.5%; in assay [2], 8.78% (active); in [3], 23.9%; in assay [4], 11.2%; in assay [5], 3.83% (active); in [6], 9.28% (active). Further, the growth was -46.5% (active) in [7]; -41% (active) in assay [8]; 6.81% (active) in [9]; 11.1% in assay [10]; -27.1% (active) in assay [11]; 3.91% (active) in assay [12]. Further, the growth was 6.41% (active) in assay [13]; -15.8% (active) in assay [14]; -1.4% (active) in assay [15]; -3.47% (active) in assay [16]; -7.88% (active) in [19]; 4.82% (active) in assay [20]. Further, in assay [18], the growth is 2.51% (active).
For `CN1CCN(c2ccc3c(C(N)=O)c(NC(=O)c4ccc(C(C)(C)C)cc4)sc3c2)CC1`, the growth was 16.4% in assay [1]; 20.4% in assay [2]; 81.6% in assay [3]; 76.2% in [4]; 59.1% in assay [5]; 79.2% in [6]. The growth in assay [7] was 89.7%; in assay [8], 99.5%; in [9] it was -53.3% (active); in assay [10], 90%; in [11], 97.4%; in assay [12] it was 85.2%. In addition, the growth in assay [13] is 90%; in assay [14], 97.5%; in [15] it was 123%; in [16] it was 96.4%; in assay [17], 100%; in [20], 53.3%. Further, in assay [18], the growth was 41.9%.
As to `CN1CCN(c2ccc3c(c2)nc(NNC(=O)c2ccncn2)c2cccn23)CC1`, the growth was 25.1% in assay [1]; 32.7% in [2]; 61.9% in assay [3]; 35.1% in assay [4]; 34% in assay [5]; 46.5% in [6]. Besides, the growth is 13.7% in [7]; 22.2% in assay [8]; 11.4% in assay [9]; 28.3% in [10]; 31.5% in [11]; 22.4% in assay [12]. In addition, the growth was 29.1% in assay [13]; 13% in assay [14]; 43.1% in [15]; 12.5% in assay [16]; 6.41% (active) in assay [17]; 15.3% in [20]. The growth in assay [18] is 10.4%.
Consider `C=C(C)[C@@H]1CC[C@]2(COS(C)(=O)=O)CC[C@]3(C)[C@H](CC[C@@H]4[C@@]5(C)CCCNC(C)(C)[C@@H]5CC[C@]43C)[C@@H]12`, for which the growth was 3.99% (active) in [1]; 19.7% in assay [2]; 112% in assay [3]; 81.5% in assay [4]; 13.6% in [5]; 67.7% in assay [6]. Moreover, the growth in [7] was 97.4%; in assay [8] it was 74.8%; in [9], -79% (active); in assay [10], 103%; in [11], 94.7%; in assay [12], 89.2%. Besides, the growth in [13] was 76%; in assay [14], 81.5%; in assay [15], 107%; in assay [16], 99.2%; in [17], 86.8%; in assay [20], 71.4%. The growth in assay [18] was 29.5%.
As to `CC[C@@](C)(NC(=O)C(C)(C)NC(=O)[C@@H](NC(=O)[C@@H]1CCCN1C(=O)C(C)(C)NC(=O)[C@H](CC(C)C)NC(=O)CNC(=O)C(C)(C)NC(=O)[C@@H](NC(=O)C(C)(C)NC(=O)[C@H](CCC(N)=O)NC(=O)[C@H](C)NC(=O)C(C)(C)NC(=O)[C@H](C)NC(=O)C(C)(C)NC(=O)[C@H](C)NC(=O)C(C)(C)NC(C)=O)C(C)C)C(C)C)C(=O)N[C@@H](CCC(N)=O)C(=O)N[C@@H](CCC(N)=O)C(=O)N[C@H](CO)CC1CCCCC1`, the growth in assay [1] was 101% [5 µM]; in assay [2], 23% [5 µM]; in [3], 13.4% [5 µM]; in assay [4] it was 24.3% [5 µM]; in assay [5], 29.2% [5 µM]; in assay [6], 15.5% [5 µM]. The growth is -43.5% [5 µM] (active) in assay [7]; 31.1% [5 µM] in assay [8]; 0.772% [5 µM] (active) in [9]; 26.9% [5 µM] in assay [10]; -21.9% [5 µM] (active) in assay [11]; 65.6% [5 µM] in assay [12]. The growth in [13] is 9.8% [5 µM] (active); in assay [14] it was 91.1% [5 µM]; in assay [15] it was 88.3% [5 µM]; in [16] it was 107% [5 µM]; in assay [19] it was 39.7% [5 µM]; in assay [20], 27.4% [5 µM]. Moreover, the growth in assay [18] was 21% [5 µM].
As for `Cn1cc(-c2nnc(N)nc2-c2cn(C)c3ccc(F)cc23)c2cc(F)ccc21`, the growth in [1] was 91.8%; in assay [2] it was 63.3%; in [3], 64.4%; in assay [4], 91%; in assay [5], 83.2%; in assay [6] it was 95.2%. The growth in assay [7] is 91%; in assay [8], 94.6%; in assay [9], 98.4%; in [10], 103%; in assay [11], 97%; in assay [12] it was 101%. Moreover, the growth in assay [13] is 89.2%; in assay [14] it was 82.6%; in assay [15], 91.4%; in [16], 100%; in assay [17], 79.7%; in assay [20] it was 100%. Moreover, in assay [18], the growth was 79.1%.
